Screen size: about 100,000 compounds; about 770 (0.77%) were called active. Rule as the data show it: active = inhibition above about 50%; inactive = the rest. The sample as a whole holds a higher share of actives than the screen did.

For this assay, the target named is Gag-Pol polyprotein (Human immunodeficiency virus type 1 group M subtype B (isolate HXB2)) (UniProt P04585). In words: RNase H inhibition, HIV 1 Gag Pol polyprotein, FRET biochemical assay, screening (AID 372). Conditions: HIV-1 RT RNase H, FRET RNA/DNA substrate fluorescence; at 10 µM; active compounds read high.
For orientation: inhibition means the relative decrease from the control value, in per cent. Regarding `O=C1/C(=C\c2ccc(O)c(O)c2)SC(=S)N1c1cccc(C(F)(F)F)c1`, the inhibition was 48% (inactive). `O=C(/C=C/c1cccc2ccccc12)Nc1ccc(Nc2ccccc2)cc1`: the inhibition was 25% (inactive). To `Clc1cccc(-c2nnc(-c3ccc4c(c3)OCO4)o2)c1` belongs 15% (inactive). As for `COc1ccc(-n2nc3ccc(NC(=O)c4ccc(OC)c([N+](=O)[O-])c4)cc3n2)cc1`, the figure is 3% (inactive). Regarding `COc1cc(C=C2C(=O)c3ccccc3C2=O)ccc1OCc1ccc(F)cc1`, the inhibition is 7% (inactive). As for `CCOc1ccc(NC(=O)CSc2nc3ccccc3s2)cc1`, the figure is 10% (inactive); as for `Cc1ccccc1C(=O)NC(=S)Nc1cc(-c2nc3ccccc3o2)ccc1Cl`, 53% (active); as for `NS(=O)(=O)c1ccc(Nc2nc(-c3ccccn3)cs2)cc1`, 3% (inactive). To `Cc1ccc2[nH]c(=O)c(C(=O)/C=C\c3ccccc3)c(-c3ccccc3)c2c1` belongs 45% (inactive); to `COc1ccccc1NC(=O)c1ccc(-c2ccc([N+](=O)[O-])cc2OC)o1`, 30% (inactive).

For the compound `O=C1S/C(=C/c2ccc(Br)cc2)C(=O)N1c1ccccc1`, the inhibition is 0% (inactive). On to `Cc1cccc(N2C(=O)c3ccc(-c4nc5ccccc5c(=O)o4)cc3C2=O)c1`, for which the inhibition is 37% (inactive). As for `CCOc1cc(C=C2C(=O)NC(=O)NC2=O)ccc1OC(=O)c1cccc2ccccc12`, the figure is 56% (active); as for `CC(=O)NCCc1c(C)n(Cc2ccccc2)c2ccccc12`, 2% (inactive); as for `O=C(/C=C/c1ccc2c(c1)OCO2)NCc1ccc(Cl)cc1Cl`, 11% (inactive). To `COc1cc(/C=C/c2nc3ccccc3c(=O)n2-c2cccc([N+](=O)[O-])c2)ccc1O` belongs 61% (active).

Consider `COc1cccc(C(=O)NC(=S)Nc2ccc3oc(-c4ccccc4Cl)nc3c2)c1`, for which the inhibition is 12% (inactive). As for `CN(C)c1nc(-c2ccccc2)c2cc(Cl)ccc2n1`, the figure is 13% (inactive); as for `CN(c1ccc(C(=O)Nc2ccccc2F)cc1)S(=O)(=O)c1ccccc1`, 9% (inactive); as for `O=C1NC(=Nc2ccc(F)cc2)S/C1=C/c1ccc(-c2ccc([N+](=O)[O-])cc2)o1`, 51% (active). As for `CC(=O)c1c(C)nc(-c2ccc(Cl)cc2)nc1NC(=O)c1ccccc1`, the figure is 59% (active). As for `CCOC(=O)c1c(NC(=O)Cc2ccccc2)sc(C)c1C`, the figure is 0% (inactive); as for `COc1cc(C(=S)N2CCOCC2)cc(I)c1O`, 45% (inactive); as for `S=C(NCCc1c[nH]c2ccccc12)Nc1ccc(Cl)c(Cl)c1`, 49% (inactive). With `O=C(NCCOc1cccc2ccccc12)Nc1cc(F)c(F)cc1Cl`, the inhibition is 0% (inactive). As for `COc1ccc(/C=C2\SC(=O)N(Cc3ccccc3)C2=O)cc1OC`, the figure is 44% (inactive).

As for `CCOC(=O)c1ccc(NC(=O)c2cn(-c3ccccc3)nc2-c2ccccc2)cc1`, the inhibition is 9% (inactive). Turning to `O=C1/C(=C\c2cc3c(cc2[N+](=O)[O-])OCO3)SC(=S)N1c1ccccc1`, the inhibition is 24% (inactive).

Regarding `OC1CC(c2ccccc2)NC2(CCCCC2)C1` (centres undefined), the inhibition is 2% (inactive).

Source of the values: PubChem BioAssay AID372 (MTDP, 2006).
